# Results published in the supplement of paper PMC10127200.
# Counter-ions that a name gives are not always drawn.
# How the values were obtained:
# Assay in all cases: Euclidean distance of Cell Painting phenotypic profile (signed KS, 77 features) to DMSO centroid (dimensionless distance); 5 or 10 uM (library dependent); higher = stronger phenotypic change vs DMSO (phenoactivity)
# Conditions in all cases: 48 h
# 786-O = tested on: 786-O
# Summary of the method: (§1)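 Harmony extracted 77 features from 20X confocal images (9 fields/well) of stained cells, scoring each as a signed Kolmogorov-Smirnov statistic against same-plate vehicle wells. The cells, five cancer lines and a healthy fibroblast line, had received library compounds for 48 h at 10 or 5 uM depending on library, with 0.1% DMSO final. Phenoactivity is the Euclidean distance from each plate-position-corrected, correlation-weighted, top-dose replicate-averaged profile to the median vehicle profile.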
# A549 = tested on: A549
# Summary of the method: as §1
# DU145 = tested on: DU145
# Summary of the method: as §1
# FB = tested on: FB
# Summary of the method: as §1
# HEPG2 = tested on: HEPG2
# Summary of the method: as §1
# OVCAR4 = tested on: OVCAR4
# Summary of the method: as §1
Compound,Euclidean distance (786-O),Euclidean distance (A549),Euclidean distance (DU145),Euclidean distance (FB),Euclidean distance (HEPG2),Euclidean distance (OVCAR4)
CCc1cncnc1N1CCN(Cc2nc3ccc(C(F)(F)F)cc3[nH]2)CC1,1.03,0.742,0.956,1.1,0.883,1.13
NC(CO)C(=O)NNCc1ccc(O)c(O)c1O (stereo unspecified) [Benserazide HCl],1.18,0.748,0.938,0.967,0.666,1.39
CCC(C)(C)C(=O)O[C@H]1C[C@@H](C)C=C2C=C[C@H](C)[C@H](CC[C@@H]3C[C@@H](O)CC(=O)O3)[C@H]21 [Simvastatin],1.35,0.686,1.1,1.4,1.9,1.18
CC(CN1c2ccccc2Sc2ccccc21)N(C)C (stereo unspecified) [Promethazine HCl],0.72,0.962,1.47,1.72,0.856,1.1
CN1CCN(c2ccc(OC(F)(F)F)c(Nc3ncc4c(n3)-c3c(c(C(N)=O)nn3CCO)CC4)c2)CC1,2.75,4.08,3.85,3.73,2.82,3.67
NC[C@H]1O[C@H](O[C@H]2[C@H](O[C@@H]3O[C@H](CO)[C@@H](O)[C@H]3O)[C@@H](O)[C@H](N)C[C@@H]2N)[C@H](N)[C@@H](O)[C@@H]1O [Ribostamycin Sulfate],1.45,1.17,1.23,0.806,0.615,1.22
O=C(Nc1ccc(O)cc1)c1ccccc1O [Osalmid],1.02,0.634,1.01,1.27,0.744,0.853
COc1cc(N2CCC(N)CC2)ccc1Nc1ncc(Cl)c(-c2c[nH]c3ccccc23)n1,2.97,3.34,2.4,4.05,2.56,2.07
OC[C@H]1O[C@@H](c2ccc(F)c(Cc3cc4ccccc4s3)c2)[C@H](O)[C@@H](O)[C@@H]1O [Ipragliflozin (ASP1941)],0.648,0.591,0.895,0.802,0.412,0.699
CCCCNC(=O)NS(=O)(=O)c1ccc(C)cc1 [Tolbutamide],1.41,0.625,0.836,0.823,0.337,0.856
COc1cccc(N2CCN(C3=Nc4c(F)cccc4C(CC(=O)O)N3c3cc(C(F)(F)F)ccc3OC)CC2)c1 (stereo unspecified) [Letermovir(AIC246)],1.22,1.44,0.984,0.978,0.523,1.01
O=C(O)P(=O)(O)O [Foscarnet Sodium],1.83,0.762,1.18,0.986,0.776,1.11
Cc1cc(C)c(Nc2ccnc(Nc3ccc(C#N)cc3)n2)c(C)c1 [Dapivirine (TMC120)],2.34,2.56,1.87,1.33,3.09,2.01
CC1=C(/C=C/C(C)=C/C=C/C(C)=C/C(=O)Nc2ccc(O)cc2)C(C)(C)CCC1 [Fenretinide],2.9,2.87,1.92,2.58,1.91,2.4
Cn1nnc(-c2ccc(-c3ccc(N4C[C@H](COP(=O)(O)O)OC4=O)cc3F)cn2)n1 [Tedizolid Phosphate],0.75,0.64,0.82,0.929,0.638,0.87
NC[C@H](O)c1ccc(O)c(O)c1 [Noradrenaline bitartrate monohydrate],1.19,0.515,0.963,1.17,0.697,0.846
CCCc1nn(C)c2c(=O)[nH]c(-c3cc(S(=O)(=O)N4CCN(C)CC4)ccc3OCC)nc12 [Sildenafil Citrate],1.87,1.4,1.4,0.899,0.957,1.28
Cn1cnc2c1c(=O)[nH]c(=O)n2C [Theobromine],0.718,0.658,0.727,0.792,1.77,0.9
COC(=O)N1CCN(Cc2cccc(NC(=O)Nc3ccc(C)nc3)c2F)CC1,1.27,1.17,0.538,0.851,0.768,1.28
O=C(O)C(Cc1ccccc1[N+](=O)[O-])=NNc1nc(-c2ccc(Cl)c(Cl)c2)cs1 (mixture of isomers),0.716,1.16,0.992,2.32,0.514,0.642
CSc1ccc(C(=O)/C=C/c2cc(C)c(OC(C)(C)C(=O)O)c(C)c2)cc1 [Elafibranor],1.24,1.28,0.801,1.43,0.747,0.978

Compound,Euclidean distance (786-O),Euclidean distance (A549),Euclidean distance (DU145),Euclidean distance (FB),Euclidean distance (HEPG2),Euclidean distance (OVCAR4)
O=C1c2ccc(Nc3ccc(F)cc3F)cc2CCc2ccc(OC[C@H](O)CO)cc21 [Skepinone-L],1.06,1.85,1.78,2.05,0.828,1.31
Nc1nc(N)c2nc(-c3cccc(O)c3)c(-c3cccc(O)c3)nc2n1,1.06,1.73,1,1.45,2.84,1.02
COc1ccc(F)c(F)c1C(=O)c1cnc(NC2CCN(S(C)(=O)=O)CC2)nc1N,2.79,3.51,2.68,2.58,3.18,4.31
COc1cccc(Nc2c(C(N)=O)cnc3c(C)cc(S(=O)(=O)c4cccc(C(=O)N(C)C)c4)cc23)c1,1.2,0.89,1.05,1.95,1.19,1.48
Cc1cn[nH]c1 [Fomepizole],0.803,0.542,1.4,0.868,1.97,0.897
CCCN(CCC)CCc1cccc2c1CC(=O)N2 [Ropinirole HCl],1.32,1.01,0.736,1.3,0.483,1.2
Cn1cc(C2=C(c3ccc(Cl)cc3Cl)C(=O)NC2=O)c2ccccc21,1.92,0.949,1.79,1.57,1.08,1.01
CC(C)(C)c1ccc(C(O)CCCN2CCC(C(O)(c3ccccc3)c3ccccc3)CC2)cc1 (stereo unspecified) [Terfenadine],1.05,4.51,1.53,1.18,1.05,1.52
COc1c(C)c2c(c(O)c1C/C=C(\C)CCC(=O)OCCN1CCOCC1)C(=O)OC2 [Mycophenolate Mofetil],2.59,3.61,2.11,3.32,2.76,3.19
C[C@@H](N)[C@H]1CC[C@H](C(=O)Nc2ccncc2)CC1,3.12,3.33,3.45,2.59,1.02,3.15
Cc1cc2ncc(C(=O)NCC(C)(C)NCC(=O)N3CCC[C@H]3C#N)cn2n1 [Anagliptin],1.08,1.14,1.17,1.29,0.393,1.17
C/C=C(/C(=C/C)c1ccc(O)cc1)c1ccc(O)cc1 [Dienestrol],0.782,0.603,0.8,0.859,0.715,0.784
O=C(O)c1ccc(Nc2ncc3c(n2)-c2ccc(Cl)cc2C(c2c(F)cccc2F)=NC3)cc1,2.83,3.8,2.7,2.34,3.27,3.07
COc1ccc(CCNCC(O)COc2cccc(C)c2)cc1OC (stereo unspecified) [Bevantolol hydrochloride],1.02,0.717,1.07,1.21,0.573,1.03
Cc1ccc(C(=O)C(C)CN2CCCCC2)cc1 (stereo unspecified) [Tolperisone HCl],0.966,0.611,1.08,0.909,0.439,0.725
Cc1nnc(SCC2=C(C(=O)O)N3C(=O)[C@@H](NC(=O)Cn4cc(Cl)c(=O)c(Cl)c4)[C@H]3SC2)s1 [Cefazedone],1.36,0.841,0.667,1.16,0.733,0.862
CC(C)C[C@H](NC(=O)CNC(=O)[C@H](Cc1ccc(O)cc1)NC(=O)[C@H](CO)NC(=O)[C@H](Cc1c[nH]c2ccccc12)NC(=O)[C@H](Cc1cnc[nH]1)NC(=O)[C@@H]1CCC(=O)N1)C(=O)N[C@@H](CCCNC(=N)N)C(=O)N1CCC[C@H]1C(=O)NCC(N)=O [Gonadorelin Acetate],1.59,1.23,0.611,1.19,0.828,1.22
COc1ccc(-c2cc(=O)c3c(O)c(OC)c(O)cc3o2)cc1OC [Eupatilin],1.61,1.04,1.76,1.51,1.35,0.872
COc1cc(O)c2c(c1)C(=O)c1cc(C)cc(O)c1C2=O [Rheochrysidin],1.23,0.528,1.42,0.862,4.92,1.29
CCCCOC(=O)c1ccccc1Nc1cccc(C(F)(F)F)c1 [Ufenamate],1.52,0.505,1.4,1.25,0.931,1.83
